The source of these data is PubChem BioAssay (NCATS).

Each structure is given as a SMILES string. Records with an inconclusive call do not appear. Calls of active or inactive are those of the source. Calls come from the whole dose curve; as a rule, active = well fitted cell-killing curve with a large enough effect; inconclusive = small, poorly fitted or top-dose-only effect, or effect the other way; inactive = no such curve, though single readings can be large or run the other way.
Potency is the fitted concentration of half-maximal effect.

The nature of one test: Quantitative High-Throughput drug screen in 47 multiple myeloma cell lines against the NCATS MIPE library collection: L363_DSMZ cell viability assay (AID 1918984). Note: nearly all actives have a fitted effect of over 40% in size. Conditions: L363 myeloma viability, CellTiter-Glo ATP luminescence, 48 h; series mostly up to 45.8 µM. The method in brief: (§1)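 Inhibition of viability over 48 h was scored by ATP content (CellTiter-Glo) in 500-cell wells. Zero and full viability were defined by media-only and DMSO-only wells.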
In the case of `c1ccc([C@H]2CN3CCSC3=N2)cc1`, the Potency result is “inactive”.
The same measure, in the same setting: the same measure for `Cc1[nH]c(=O)c(C#N)cc1-c1ccncc1`: “inactive”; for `N[C@@H]1CONC1=O`: “inactive”.
Same read-out and setting: for `CCc1cc(Nc2nccc(-c3c(-c4ccc(OC)c(C(=O)Nc5c(F)cccc5F)c4)nc4ccccn34)n2)c(OC)cc1N1CCC(N2CCN(S(C)(=O)=O)CC2)CC1` the value was 16.6 µM (active).
On to `CCOc1ccc(Cc2cc([C@@H]3O[C@H](CO)[C@@H](O)[C@H](O)[C@@H]3O)ccc2Cl)cc1`, for which the Potency was 18.7 µM (active).
On the same count and under the same terms, for `OCCn1cc(-c2cnc3nnn(Cc4ccc5ncccc5c4)c3n2)cn1` the value was “inactive”.
On the same count and under the same terms, the same measure for `Cc1cccc(-c2[nH]c(C(C)(C)C)nc2-c2ccc3nccnc3c2)n1`: 1.87 µM (active).
Turning to `CN(C)c1ccc(Nc2nc(N)n(C(=O)c3c(F)cccc3F)n2)cc1`, the Potency was 20.9 µM (active).
Same read-out and setting: for `O=C1[C@H](Cc2ccc(O)cc2)N2C(=O)CCN(C(=O)NCc3ccccc3)[C@H]2CN1Cc1cccc2ccccc12` the value was “inactive”.
Still for that read-out and setting: the same measure for `NC(=O)c1cnccn1`: “inactive”; for `COCC(=O)NCC=Cc1ccc2ncnc(Nc3ccc(Oc4ccc(C)nc4)c(C)c3)c2c1`: 14.8 µM (active).
The same measure, in the same setting: for `CNCc1ccc(-c2[nH]c3cc(F)cc4c3c2CCNC4=O)cc1` the value was “inactive”.
With `Cc1cn[nH]c1`, the Potency is 0.469 µM (active).
Same read-out and setting: the same measure for `O=C1CCc2cc(OCCCCc3nnnn3C3CCCCC3)ccc2N1`: “inactive”; for `CCOc1cc(N2CCC(O)CC2)ccc1Nc1ncc2c(n1)N(C)c1ccccc1C(=O)N2C`: 0.526 µM (active).
Regarding `Cn1cnc2c(F)c(Nc3ccc(Br)cc3Cl)c(C(=O)NOCCO)cc21`, the Potency was 0.833 µM (active).
The same measure, in the same setting: for `COc1ccc([C@@H]2CC(=O)c3c(O)cc(O[C@@H]4O[C@H](CO[C@@H]5O[C@@H](C)[C@H](O)[C@@H](O)[C@@H]5O)[C@@H](O)[C@H](O)[C@@H]4O)cc3O2)cc1O` the value was “inactive”; for `COc1cc(Nc2ncc3c(n2)-c2ccc(Cl)cc2C(c2c(F)cccc2OC)=NC3)ccc1C(=O)O`, “inactive”.

A short description of a further test: Quantitative High-Throughput drug screen in 47 multiple myeloma cell lines against the NCATS MIPE library collection: KMS34_JCRB cell viability assay (AID 1918985). Note: nearly all actives have a fitted effect of over 40% in size. Conditions: KMS34 myeloma viability, CellTiter-Glo ATP luminescence, 48 h; series mostly up to 45.8 µM. The method in brief: as §1
In the case of `c1ccc([C@H]2CN3CCSC3=N2)cc1`, the Potency entry was “inactive”.
In the case of `NC(=O)c1ccc(I)c([N+](=O)[O-])c1`, the Potency entry is “inactive”.
Same read-out and setting: for `CCOc1ccc(Cc2cc([C@@H]3O[C@H](CO)[C@@H](O)[C@H](O)[C@@H]3O)ccc2Cl)cc1` the value was “inactive”; for `Fc1ccc(Cl)cc1-c1nc(Nc2ccncc2)c2nccnc2n1`, 1.32 µM (active); for `CNC[C@H](O)c1cccc(O)c1`, “inactive”.
As to `CCN(CC)CCCC(C)Nc1nc(C)cc(Nc2ccc3nc(C)cc(N)c3c2)n1` (stereo not given), the Potency entry was “inactive”.
Regarding `COCCNCCCn1c(C(=O)CF)c(-c2ccc(C)cc2)c2c(N)ncnc21`, the Potency was 16.6 µM (active).
The same measure, in the same setting: the same measure for `CNCc1ccc(-c2[nH]c3cc(F)cc4c3c2CCNC4=O)cc1`: “inactive”; for `Cc1cn[nH]c1`: 0.0662 µM (active).
Regarding `CCOc1cc(N2CCC(O)CC2)ccc1Nc1ncc2c(n1)N(C)c1ccccc1C(=O)N2C`, the Potency was 10.5 µM (active).

A short description of another test: Quantitative High-Throughput drug screen in 47 multiple myeloma cell lines against the NCATS MIPE library collection: OCIMY7_PLB cell viability assay (AID 1918987). Note: nearly all actives have a fitted effect of over 65% in size. Conditions: OCI-MY7 myeloma viability, CellTiter-Glo ATP, 48 h; series mostly up to 45.8 µM. The method in brief: as §1
On the technique in general: Cellular ATP, detected with luciferase, serves as a proxy for viable cell number.
For `CCn1c(-c2nonc2N)nc2c(C#CC(C)(C)O)ncc(OC[C@H]3CCCNC3)c21`, the Potency is 8.33 µM (active).
On the same count and under the same terms, the same measure for `CCOc1ccc(Cc2cc([C@@H]3O[C@H](CO)[C@@H](O)[C@H](O)[C@@H]3O)ccc2Cl)cc1`: 3.72 µM (active); for `OCCn1cc(-c2cnc3nnn(Cc4ccc5ncccc5c4)c3n2)cn1`: “inactive”; for `C[C@]1(c2nc3c(C(N)=O)cccc3[nH]2)CCCN1`: 5.26 µM (active).
Same read-out and setting: the same measure for `Fc1ccc(Cl)cc1-c1nc(Nc2ccncc2)c2nccnc2n1`: “inactive”.
In the case of `CN(C(=O)c1ccc(F)cc1C(F)(F)F)C1CCN(c2nnc(-c3ccnn3C)c3ccccc23)CC1`, the Potency was 0.372 µM (active).
The same measure, in the same setting: for `CN(C)c1ccc(Nc2nc(N)n(C(=O)c3c(F)cccc3F)n2)cc1` the value was 2.35 µM (active); for `N=c1nc(N2CCCCC2)cc(N)n1O`, 37.2 µM (active).
Regarding `CC1(C)CNc2cc(NC(=O)c3cccnc3NCc3ccncc3)ccc21`, the Potency is 0.372 µM (active).
For the molecule `CCN(CC)CCCC(C)Nc1nc(C)cc(Nc2ccc3nc(C)cc(N)c3c2)n1` (stereo not given), the Potency is 8.33 µM (active).
Consider `Cc1ccnc(NS(=O)(=O)c2ccc(NC(=O)Nc3ccc(S(=O)(=O)Nc4nccc(C)n4)cc3)cc2)n1`, for which the Potency is 23.5 µM (active).
The same measure, in the same setting: the same measure for `CC(C=CC1=C(C)CCCC1(C)C)=CC=CC(C)=CC(=O)O`: 2.64 µM (active).
Turning to `CCOc1cc(N2CCC(O)CC2)ccc1Nc1ncc2c(n1)N(C)c1ccccc1C(=O)N2C`, the Potency is 6.62 µM (active).
As to `Cn1cnc2c(F)c(Nc3ccc(Br)cc3Cl)c(C(=O)NOCCO)cc21`, the Potency is 0.0469 µM (active).
Still for that read-out and setting: for `COc1ccc([C@@H]2CC(=O)c3c(O)cc(O[C@@H]4O[C@H](CO[C@@H]5O[C@@H](C)[C@H](O)[C@@H](O)[C@@H]5O)[C@@H](O)[C@H](O)[C@@H]4O)cc3O2)cc1O` the value was 6.62 µM (active).

The next test is described as follows: Quantitative High-Throughput drug screen in 47 multiple myeloma cell lines against the NCATS MIPE library collection: OCIMY5_PLB cell viability assay (AID 1918988). Note: nearly all actives have a fitted effect of over 65% in size. Conditions: OCI-MY5 myeloma viability, ATP luminescence, 48 h; series mostly up to 45.8 µM. The method in brief: as §1
For `c1ccc([C@H]2CN3CCSC3=N2)cc1`, the Potency entry is “inactive”.
Still for that read-out and setting: the same measure for `N[C@@H]1CONC1=O`: “inactive”.
As for `CCOc1ccc(Cc2cc([C@@H]3O[C@H](CO)[C@@H](O)[C@H](O)[C@@H]3O)ccc2Cl)cc1`, the Potency result is “inactive”.
In the case of `OCCn1cc(-c2cnc3nnn(Cc4ccc5ncccc5c4)c3n2)cn1`, the Potency was 9.35 µM (active).
For `CN(C)c1ccc(Nc2nc(N)n(C(=O)c3c(F)cccc3F)n2)cc1`, the Potency was 11.8 µM (active).
On to `CNC[C@H](O)c1cccc(O)c1`, for which the Potency is 0.332 µM (active).
The same measure, in the same setting: for `CC(C)(C)NCC(O)c1ccc(O)c(CO)c1` (stereo not given) the value was 0.0148 µM (active); for `C[C@H](NC(=O)Cc1cc(F)cc(F)c1)C(=O)N[C@@H]1C(=O)N(C)c2ccccc2-c2ccccc21`, 16.6 µM (active).
On the same count and under the same terms, the same measure for `O=C1[C@H](Cc2ccc(O)cc2)N2C(=O)CCN(C(=O)NCc3ccccc3)[C@H]2CN1Cc1cccc2ccccc12`: 4.18 µM (active); for `CNCc1ccc(-c2[nH]c3cc(F)cc4c3c2CCNC4=O)cc1`: “inactive”; for `Cc1cn[nH]c1`: 0.0093 µM (active).
Regarding `CC(C=CC1=C(C)CCCC1(C)C)=CC=CC(C)=CC(=O)O`, the Potency is 14.8 µM (active).
Still for that read-out and setting: the same measure for `CCOc1cc(N2CCC(O)CC2)ccc1Nc1ncc2c(n1)N(C)c1ccccc1C(=O)N2C`: 14.8 µM (active); for `O=C(C1CC1)N1CC[C@@H](Cn2c(-c3ccc(-c4ccc5occc5c4)cc3)nc3cnccc32)C1`: 4.18 µM (active).
Consider `Cc1cc(Nc2nc(N[C@@H](C)c3ncc(F)cn3)ncc2Cl)n[nH]1`, for which the Potency was 7.43 µM (active).
On the same count and under the same terms, for `Cn1cnc2c(F)c(Nc3ccc(Br)cc3Cl)c(C(=O)NOCCO)cc21` the value was 9.35 µM (active); for `COc1ccc([C@@H]2CC(=O)c3c(O)cc(O[C@@H]4O[C@H](CO[C@@H]5O[C@@H](C)[C@H](O)[C@@H](O)[C@@H]5O)[C@@H](O)[C@H](O)[C@@H]4O)cc3O2)cc1O`, 13.2 µM (active).
